Assay outcomes: PubChem, Broad Institute
NSD2 block – inhibitors of human NSD2 methyltransferase | NSD2-SET H3K36me1 DELFIA fluorescence, biochemical | 0.07% of 44,000 active | O96028 | inhibition, % at 12.5 µM; in the data active means inhibition above about 54%, passing the limit was not always enough;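 further: inhibitors reduce the monomethyl H3K36 fluorescence signal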
The depositor's hits bear a star. The entries come from a sample that favours hits as a whole.

SMILES	NSD2 block
COC(=O)C1=CO[C@@H](O[C@@H]2O[C@H](CO)[C@@H](O)[C@H](O)[C@H]2O)[C@H]2[C@@H]1C=CC21C=C([C@H](C)O)C(=O)O1 (stereo partly specified)	1
CSC(=O)OCC1=C[C@H](O)[C@@H]2C(C(=O)O)=CO[C@@H](OC3OC(CO)C(O)C(O)C3O)[C@H]12 (stereo partly specified)	2
CC(C)(C)/C=N/NC(=O)CCCCCCC(=O)NO	1
COc1c(O)cc2c(c1O)C(=O)OC(C)C2O (stereo unspecified)	1
CCc1cc(-c2n[nH]c(C)c2-c2nc(C)cs2)c(O)cc1OCc1ccc([N+](=O)[O-])cc1	1
O=c1c(O[C@@H]2O[C@H](CO)[C@@H](O)[C@H](O)[C@H]2O)c(-c2ccc(O)cc2)oc2cc(O)cc(O)c12	-8
CNC(=O)CN(c1cc(C)ccc1OC)S(C)(=O)=O	23
CC(C(=O)Nc1cccnc1)N(c1ccc(Oc2ccccc2)cc1)S(C)(=O)=O (stereo unspecified)	5
CCN(CC)CCOc1ccc(/C(=C(\Cl)c2ccccc2)c2ccccc2)cc1	2
O=C(NO)c1ccc(C(=O)N/N=C/c2ccc(O)c(O)c2O)cc1	61*
O=C(CCc1ccc(O)cc1)CC(CCc1ccc(O)cc1)O[C@@H]1O[C@H](CO)[C@@H](O)[C@H](O)[C@H]1O (stereo partly specified)	18
CN1CCN(C(=S)SCC(=O)Nc2nc(=O)c3ccccc3s2)CC1	-2
CCOC(=O)[C@H](Cc1ccccc1)NC(=O)CN=[N+]=[N-]	6
CC(C)Cc1ccc(S(=O)(=O)N2c3cc(F)ccc3CCC2C)cc1 (stereo unspecified)	-6
Clc1nc(Cl)c2cc(Br)ccc2n1	-2
NNC(=O)c1ccccc1O	-4
COc1cc(O)cc(C2=C(C)CC(O)C2=O)c1 (stereo unspecified)	-5
C[C@@H]1O[C@@H](OC[C@H]2O[C@@H](OCCc3ccc(O)c(O)c3)[C@H](O)[C@@H](O)[C@@H]2OC(=O)/C=C/c2ccc(O)c(O)c2)[C@H](O)[C@H](O)[C@H]1O	-1
O=C(CCn1c(=S)[nH]c2c(sc3ccccc32)c1=O)NC1CCCCC1	-3
CC1(C)CC(=O)C2=C(C1)c1c(ccc3ncccc13)NC2C1CC=CCC1 (stereo unspecified)	1
O=C(CCCCCC(=O)N/N=C/c1ccc([N+](=O)[O-])s1)NO	2
O=C(CCCCCCC(=O)Nc1ccccc1O)N/N=C/c1ccc2ccccc2c1O	3
CC(C)(c1ccc(NS(=O)(=O)C(F)(F)F)cc1)c1ccc(C(C)(C)c2cccc(NS(=O)(=O)C(F)(F)F)c2)cc1	-5
COC(=O)CCCCCCC(=O)N/N=C/c1cc(O)ccc1[N+](=O)[O-]	-5
O=C(CCCCCC(=O)N/N=C/c1ccc(O)c2ccccc12)NO	-4
SMILES	NSD2 block
O=C(N/N=C/c1cc(I)cc(I)c1O)c1ccccn1	10
O=C(CCCCCCC(=O)Nc1ccccc1O)N/N=C/c1coc2ccccc2c1=O	-4
O=C(CCCCC(=O)N/N=C/c1cc2c(cc1Br)OCO2)NO	3
C#CCN(O[C@@H](/C=C/[C@@H](O)Cc1ccccc1)C1CC1)[C@@H](Cc1ccc(N=[N+]=[N-])cc1)C(=O)OC	5
C=CCNc1oc(CC(C)C)nc1C#N	-3
Cc1n[nH]c(C)c1S(=O)(=O)N1CCC2(CC1)OCCO2	8
Cc1cc(-c2ccc(N=Nc3cc(S(=O)(=O)O)c4ccccc4c3N)c(C)c2)ccc1N=Nc1cc(S(=O)(=O)O)c2ccccc2c1N	92*
O=C(CCCCC(=O)N/N=C/c1c(O)ccc2ccccc12)NO	-1
COc1cc([C@H]2OC[C@H]3[C@@H]2CO[C@H]3c2ccc(OC)c(OC)c2)ccc1O	-1
Cc1cc(N2CC(C)CC(C)C2)nc2ccc(NC(=O)CCC(=O)Nc3ccc(F)cc3Cl)cc12 (stereo unspecified)	-3
O=C(NO)c1ccc(C(=O)N/N=C/c2cccc(O)c2O)cc1	3
O=c1c(O[C@@H]2O[C@H](CO)[C@H](O)[C@H](O)[C@H]2O)c(-c2cc(O)c(O)c(O)c2)oc2cc(O)cc(O)c12	85*
COC(=O)CCCCCCC(=O)N/N=C/c1cccnc1	-2
COc1c(O)cc2occ(-c3ccccc3O)c(=O)c2c1O	21
O=C(N/N=C/c1ccccc1OCCO)c1ccccn1	-3
Cc1ccc(S(=O)(=O)N[C@H](C(=O)NCCn2cc(C(=O)NO)nn2)C(C)C)cc1	6
C=C1C(=O)O[C@@H]2CC=C(CCC(C)O)C(C)C[C@@H]12 (stereo partly specified)	-1
c1ccc2c3c([nH]c2c1)[C@H]1C2CCC([C@@H]4CCCN[C@H]24)N1CC3 (stereo partly specified)	-2
